# Results as given in PubChem BioAssay (NCATS).
# Results filed as inconclusive are left out. A structure can be active in one record and inactive in another. Activity calls are given as the source filed them. Calls follow the shape of the dose curve; as a rule, active = well fitted inhibition curve with a large enough effect in the repeat runs; inconclusive = weak or mixed curves; inactive = flat fitted curve, though single readings scatter.
# Target: Cytochrome P450 2D6 (Homo sapiens) (UniProt P10635)
# Sequence (P10635 whole entry, looked up): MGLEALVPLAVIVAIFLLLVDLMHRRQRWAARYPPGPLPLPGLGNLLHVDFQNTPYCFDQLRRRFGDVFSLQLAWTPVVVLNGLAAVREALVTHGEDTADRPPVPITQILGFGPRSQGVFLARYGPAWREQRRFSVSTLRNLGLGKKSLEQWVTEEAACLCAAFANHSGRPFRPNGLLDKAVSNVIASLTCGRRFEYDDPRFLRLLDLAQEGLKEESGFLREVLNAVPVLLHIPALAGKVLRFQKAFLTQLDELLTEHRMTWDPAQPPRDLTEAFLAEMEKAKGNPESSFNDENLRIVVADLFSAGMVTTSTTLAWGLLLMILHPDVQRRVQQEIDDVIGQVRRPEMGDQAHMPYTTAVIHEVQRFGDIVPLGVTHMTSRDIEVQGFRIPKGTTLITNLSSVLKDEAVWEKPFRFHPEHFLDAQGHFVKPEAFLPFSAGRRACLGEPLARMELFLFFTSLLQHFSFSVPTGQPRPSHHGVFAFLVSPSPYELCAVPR
# Experiment: Cytochrome P450 family 2 subfamily D member 6 (CYP2D6) small molecule antagonists: luciferase biochemical (cell-free) qHTS assay (AID 1645840); also: nearly all actives have a fitted effect of over 55% in size
# Details: P450-Glo CYP2D6 enzyme, luciferin luminescence, 1 h; series mostly up to 57.4 µM; activity change, negative = inhibition: at the top concentration
# Description: National Center for Advancing Translational Sciences [NCATS] Assay Overview: Cytochrome P450 (CYP) enzymes are membrane-bound hemeproteins that play a key role in metabolism of drugs and xenobiotics. Assaying the effect of chemicals on CYP isozymes is useful to minimize the adverse drug reactions and toxicities in drug development process. Chemical compounds were tested for their effect on CYP enzyme activities by using P450-Glo (TM) screening systems (Promega Corporation, Madison, WI). These systems provide a luminescent method containing proluciferin substrates and are converted to luciferin products by CYP isozymes. The luciferin products formed are detected with a luciferin detection reagent, and the amount of light produced is proportional to CYP activity. P450-Glo (TM) CYP2D6 screening system (Catalog. No. V9890) was used to detect the compounds that interfere in CYP2D6 activity.
# Assay Protocol Summary: Two ul of enzyme-substrate mix was dispensed into medium binding white/solid 1536-well plates (Greiner Bio-One North America Inc., Monroe, NC) using a Flying Reagent Dispenser (FRD, Aurora Discovery, San Diego, CA). […] The assay plates were incubated at room temperature for 10 min. Then 2 ul of NADPH regeneration solution was added to each well of the assay plates using an FRD and incubated at room temperature for 1 h. The reaction was stopped by adding 4 ul of detection reagent using an FRD and after 20 min incubation at room temperature, the luminescence signal was measured using a ViewLux plate reader (Perkin Elmer, Shelton, CT). Data were expressed as relative luminescence units.
# % is scaled to controls: 0 for no effect and ±100 for the full control effect; potency is read from the fitted curve at half-maximal effect.
SMILES,"activity change, negative = inhibition",Potency
O=P1(N(CCCl)CCCl)NCCCO1 (stereo not given),-3.58% (inactive),
COc1c2c(cc3c1OCO3)CCN(C)C2,,2.45 µM (active)
CN1C(=O)COc2c(C(=O)NC3CN4CCC3CC4)cc(Cl)cc21 (stereo not given),5.55% (inactive),
O=[N+]([O-])O[C@H]1CO[C@H]2[C@@H]1OC[C@H]2O[N+](=O)[O-],-0.284% (inactive),
CCC1(c2ccc(N)cc2)CCC(=O)NC1=O (stereo not given),7.32% (inactive),
CC(C)(C)NCC(O)c1cc(Cl)c(N)c(C(F)(F)F)c1 (stereo not given),,15.5 µM (active)
O=c1[nH]oc2c1CCNC2,-11.7% (inactive),
COC1CC(=C(c2cccs2)c2cccs2)C[N+](C)(C)C1 (stereo not given),,0.138 µM (active)
O=C1c2ccccc2C(=O)C1C(=O)C(c1ccccc1)c1ccccc1,,19.2 µM (active)
O=C1OC(CCN2CCCCC2)OC1(c1ccccc1)c1ccccc1 (stereo not given),,0.617 µM (active)
O=C(O)c1ccc(=O)[nH]c1,-2.66% (inactive),
CC(=O)C1CCOC1=O (stereo not given),12% (inactive),
O=C(O)CCCc1ccc(N(CCCl)CCCl)cc1,15.2% (inactive),
c1ccc2c(c1)sc1ccccc12,7.01% (inactive),
CCC1(c2ccccc2)C(=O)N(COC)C(=O)N(COC)C1=O,3.83% (inactive),
COC(=O)[C@@H](N)CCCN/C(N)=N/[N+](=O)[O-],2.07% (inactive),
C[C@]12CCC(=O)C=C1CC[C@@H]1[C@@H]2CC[C@@]2(C)[C@H]1CC[C@]2(C)O,-18.4% (inactive),
Cc1ncsc1CCCl,3.97% (inactive),
CC(NC(C)(C)C)C(=O)c1cccc(Cl)c1 (stereo not given),,11 µM (active)
CCC1(CC)C(=O)C=CNC1=O,-2.26% (inactive),

SMILES,"activity change, negative = inhibition",Potency
c1ccc(CN2CCNCC2)cc1,,30.6 µM (active)
CC(=O)NC1CCSC1=O (stereo not given),-0.278% (inactive),
CN1CCC(O)(c2ccc(F)cc2)C(C(=O)c2ccc(F)cc2)C1 (stereo not given),,24.5 µM (active)
CCN(CCO)CCn1c(Cc2ccccc2)nc2c1c(=O)n(C)c(=O)n2C,1.43% (inactive),
CCOC(=O)CC(SP(=S)(OC)OC)C(=O)OCC (stereo not given),,39.9 µM (active) and inactive
C=CCC1([C@H](C)CCC)C(=O)NC(=O)NC1=O,14.1% [at 115 µM] (inactive),
Nc1ccc([As](=O)(O)O)cc1,7.5% (inactive),
CCOP(=S)(OCC)Oc1ccc2c(C)c(Cl)c(=O)oc2c1,,15.5 µM (active)
CCC(C)C(C)(COC(N)=O)COC(N)=O (stereo not given),4.78% (inactive),
O=C(CCCN1CCC2(CC1)C(=O)NCN2c1ccccc1)c1ccc(F)cc1,,0.309 µM (active)
O=C1CN=C(c2ccccc2)c2cc([N+](=O)[O-])ccc2N1,-20.5% (inactive),
COc1cccc(C(=O)CCN[C@@H](C)[C@H](O)c2ccccc2)c1,,1.55 µM (active)
C[C@]12CC[C@H]3[C@@H](CC[C@@]45O[C@H]4C(O)=C(C#N)C[C@]35C)[C@H]1CC[C@H]2O,6.45% (inactive),
C[C@H](N)C(=O)c1ccccc1,,42.2 µM (active)
Oc1ccc(Cl)cc1,-6.51% (inactive),
CCN(CC)CCc1c[nH]c2ccccc12,,5.91 µM (active)
CC(C)=CC1C(C(=O)OCN2C(=O)C3=C(CCCC3)C2=O)C1(C)C (stereo not given),,6.92 µM (active)
COC(=O)C(Cl)C(=O)OC,7.27% (inactive),
CNCC(=O)c1ccc(O)c(O)c1,-2.94% (inactive),
Nc1nc(N)nc(NC2CC2)n1,2.44% (inactive),
